In ChEMBL document CHEMBL1961873, “Compounds: GSK PKIS; Assays: Nanosyn kinase panel” (2012):

target: T1, Serine/threonine-protein kinase D3 (Homo sapiens) (UniProt O94806); settings: at 1 µM;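 further: values are mean inhibition figures against PRKD3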
T1 sequence (whole entry): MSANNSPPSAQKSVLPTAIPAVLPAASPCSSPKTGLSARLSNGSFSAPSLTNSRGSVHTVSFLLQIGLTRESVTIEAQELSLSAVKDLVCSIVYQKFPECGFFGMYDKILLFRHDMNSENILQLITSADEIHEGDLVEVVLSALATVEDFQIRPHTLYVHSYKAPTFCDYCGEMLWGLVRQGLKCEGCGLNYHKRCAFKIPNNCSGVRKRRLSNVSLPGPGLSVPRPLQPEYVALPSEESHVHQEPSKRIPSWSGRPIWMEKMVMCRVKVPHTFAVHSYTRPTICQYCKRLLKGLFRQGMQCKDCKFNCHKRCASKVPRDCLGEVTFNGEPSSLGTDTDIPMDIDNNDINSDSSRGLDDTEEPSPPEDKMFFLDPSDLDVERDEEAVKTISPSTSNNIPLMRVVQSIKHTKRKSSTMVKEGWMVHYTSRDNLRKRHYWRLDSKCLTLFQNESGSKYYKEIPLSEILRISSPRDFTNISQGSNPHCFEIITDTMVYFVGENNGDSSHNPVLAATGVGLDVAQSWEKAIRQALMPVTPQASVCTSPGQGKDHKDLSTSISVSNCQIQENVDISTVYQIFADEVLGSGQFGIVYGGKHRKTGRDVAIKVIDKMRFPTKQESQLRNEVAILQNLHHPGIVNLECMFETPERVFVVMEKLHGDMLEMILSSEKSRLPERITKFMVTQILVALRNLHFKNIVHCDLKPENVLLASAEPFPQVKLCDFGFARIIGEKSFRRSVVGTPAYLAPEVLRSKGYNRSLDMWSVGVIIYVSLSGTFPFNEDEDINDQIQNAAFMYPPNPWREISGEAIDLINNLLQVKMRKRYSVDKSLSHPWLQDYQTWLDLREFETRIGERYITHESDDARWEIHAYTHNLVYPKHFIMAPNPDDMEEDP

Row | SMILES | inhibition
1 | CCn1c(-c2nonc2N)nc2c(C#CC(C)(C)O)ncc(OCC3CCNCC3)c21 | 4.23%
2 | COc1cccc(-n2ncc3c(N/N=C/c4ccncc4)ncnc32)c1 | 9.03%
3 | CCn1c(-c2nonc2N)nc2c(C#CCN)ncc(OCCCN)c21 | -1.06%
4 | COc1cccc(COc2cc(-n3cnc4ccccc43)sc2C(N)=O)c1 | 0.32%
5 | Fc1ccc(-c2ncn(C3CCNCC3)c2-c2ccnc(Oc3ccccc3)n2)cc1 | 2.37%
6 | COc1cc(C=NNc2ncnc3c2cnn3Cc2ccccc2)ccc1O | -1.04%
7 | Cc1cc(-c2ccco2)cc(C)c1/C=C/c1cncc(-c2nn[nH]n2)c1 | 1.22%
8 | CCn1c(-c2nonc2N)nc2c(C#CC(C)(C)O)ncc(OC[C@@H]3CCCN3)c21 | 15.9%
9 | CCn1c(-c2nonc2N)nc2c(C#CC(C)(C)O)nc(O[C@@H](CN)c3ccccc3)cc21 | 64.3%
10 | NS(=O)(=O)c1ccc(-c2ccc3c(NC(=O)C4CC4)n[nH]c3c2)cc1 | 0.5%
11 | NC(=O)c1sc(-n2cnc3cc(C(F)(F)F)ccc32)cc1OCc1ccccc1Br | 1.32%
12 | NS(=O)(=O)c1ccc(N/C=C2\C(=O)Nc3ccc4ncsc4c32)cc1 | 54.2%
13 | Nc1nonc1-c1nc2cnccc2n1C1CCCCC1 | 2.27%
14 | COc1cc2c(cc1Nc1nc(Nc3ccsc3C(N)=O)c3cc[nH]c3n1)N(C(=O)CN(C)C)CCC2 | 51.1%

target: T2, cGMP-dependent protein kinase 1 (Homo sapiens) (UniProt Q13976); settings: at 0.1 µM
T2 sequence (whole entry): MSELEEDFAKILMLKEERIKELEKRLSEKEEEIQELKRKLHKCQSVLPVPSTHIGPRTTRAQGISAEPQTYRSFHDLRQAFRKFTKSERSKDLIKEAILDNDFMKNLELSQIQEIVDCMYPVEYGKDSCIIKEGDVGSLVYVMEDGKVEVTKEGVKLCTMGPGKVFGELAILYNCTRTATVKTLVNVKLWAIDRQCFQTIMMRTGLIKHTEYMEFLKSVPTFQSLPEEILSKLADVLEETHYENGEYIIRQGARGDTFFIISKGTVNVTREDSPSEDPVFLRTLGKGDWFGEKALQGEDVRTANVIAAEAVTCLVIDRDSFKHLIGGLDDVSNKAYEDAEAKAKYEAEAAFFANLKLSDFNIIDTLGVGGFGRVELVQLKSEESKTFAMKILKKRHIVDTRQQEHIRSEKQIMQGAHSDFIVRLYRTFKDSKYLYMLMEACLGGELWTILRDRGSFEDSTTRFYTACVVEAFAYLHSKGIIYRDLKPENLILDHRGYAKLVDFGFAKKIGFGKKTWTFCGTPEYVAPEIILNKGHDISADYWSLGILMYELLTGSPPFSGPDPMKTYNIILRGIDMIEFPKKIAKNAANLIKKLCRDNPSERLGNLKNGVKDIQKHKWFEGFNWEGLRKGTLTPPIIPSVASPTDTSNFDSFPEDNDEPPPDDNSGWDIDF

Row | SMILES | inhibition
15 | CCn1c(-c2nonc2N)nc2c(C#CC(C)(C)O)ncc(OCC3CCNCC3)c21 | 9.8%
16 | COc1cccc(-n2ncc3c(N/N=C/c4ccncc4)ncnc32)c1 | 3.25%
17 | CCn1c(-c2nonc2N)nc2c(C#CCN)ncc(OCCCN)c21 | 8.62%
18 | COc1cccc(COc2cc(-n3cnc4ccccc43)sc2C(N)=O)c1 | 0.58%
19 | Fc1ccc(-c2ncn(C3CCNCC3)c2-c2ccnc(Oc3ccccc3)n2)cc1 | 0.84%
20 | COc1cc(C=NNc2ncnc3c2cnn3Cc2ccccc2)ccc1O | 0.15%
21 | Cc1cc(-c2ccco2)cc(C)c1/C=C/c1cncc(-c2nn[nH]n2)c1 | -0.2%
22 | CCn1c(-c2nonc2N)nc2c(C#CC(C)(C)O)ncc(OC[C@@H]3CCCN3)c21 | 49.9%
23 | CCn1c(-c2nonc2N)nc2c(C#CC(C)(C)O)nc(O[C@@H](CN)c3ccccc3)cc21 | 68.7%
24 | NS(=O)(=O)c1ccc(-c2ccc3c(NC(=O)C4CC4)n[nH]c3c2)cc1 | 0.62%
25 | NC(=O)c1sc(-n2cnc3cc(C(F)(F)F)ccc32)cc1OCc1ccccc1Br | 0.44%
26 | NS(=O)(=O)c1ccc(N/C=C2\C(=O)Nc3ccc4ncsc4c32)cc1 | 4.89%
27 | Nc1nonc1-c1nc2cnccc2n1C1CCCCC1 | 14.4%
28 | COc1cc2c(cc1Nc1nc(Nc3ccsc3C(N)=O)c3cc[nH]c3n1)N(C(=O)CN(C)C)CCC2 | -0.55%

target: T2, cGMP-dependent protein kinase 1 (Homo sapiens); settings: at 1 µM

Row | SMILES | inhibition
29 | CCn1c(-c2nonc2N)nc2c(C#CC(C)(C)O)ncc(OCC3CCNCC3)c21 | 48.9%
30 | CCn1c(-c2nonc2N)nc2c(C#CCN)ncc(OCCCN)c21 | 38%
31 | COc1cccc(COc2cc(-n3cnc4ccccc43)sc2C(N)=O)c1 | -0.92%
32 | Fc1ccc(-c2ncn(C3CCNCC3)c2-c2ccnc(Oc3ccccc3)n2)cc1 | 0.86%
33 | COc1cc(C=NNc2ncnc3c2cnn3Cc2ccccc2)ccc1O | 3.36%
34 | Cc1cc(-c2ccco2)cc(C)c1/C=C/c1cncc(-c2nn[nH]n2)c1 | -0.46%
35 | CCn1c(-c2nonc2N)nc2c(C#CC(C)(C)O)ncc(OC[C@@H]3CCCN3)c21 | 76.4%
36 | CCn1c(-c2nonc2N)nc2c(C#CC(C)(C)O)nc(O[C@@H](CN)c3ccccc3)cc21 | 81.1%
37 | NS(=O)(=O)c1ccc(-c2ccc3c(NC(=O)C4CC4)n[nH]c3c2)cc1 | 1.57%
38 | NC(=O)c1sc(-n2cnc3cc(C(F)(F)F)ccc32)cc1OCc1ccccc1Br | -0.88%
39 | NS(=O)(=O)c1ccc(N/C=C2\C(=O)Nc3ccc4ncsc4c32)cc1 | 16.7%
40 | Nc1nonc1-c1nc2cnccc2n1C1CCCCC1 | 61.2%
41 | COc1cc2c(cc1Nc1nc(Nc3ccsc3C(N)=O)c3cc[nH]c3n1)N(C(=O)CN(C)C)CCC2 | -0.01%

target: T3, cGMP-dependent protein kinase 2 (Homo sapiens) (UniProt Q13237); settings: at 0.1 µM;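 further: reported figure is a mean inhibition value against PRKG2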
T3 sequence (whole entry): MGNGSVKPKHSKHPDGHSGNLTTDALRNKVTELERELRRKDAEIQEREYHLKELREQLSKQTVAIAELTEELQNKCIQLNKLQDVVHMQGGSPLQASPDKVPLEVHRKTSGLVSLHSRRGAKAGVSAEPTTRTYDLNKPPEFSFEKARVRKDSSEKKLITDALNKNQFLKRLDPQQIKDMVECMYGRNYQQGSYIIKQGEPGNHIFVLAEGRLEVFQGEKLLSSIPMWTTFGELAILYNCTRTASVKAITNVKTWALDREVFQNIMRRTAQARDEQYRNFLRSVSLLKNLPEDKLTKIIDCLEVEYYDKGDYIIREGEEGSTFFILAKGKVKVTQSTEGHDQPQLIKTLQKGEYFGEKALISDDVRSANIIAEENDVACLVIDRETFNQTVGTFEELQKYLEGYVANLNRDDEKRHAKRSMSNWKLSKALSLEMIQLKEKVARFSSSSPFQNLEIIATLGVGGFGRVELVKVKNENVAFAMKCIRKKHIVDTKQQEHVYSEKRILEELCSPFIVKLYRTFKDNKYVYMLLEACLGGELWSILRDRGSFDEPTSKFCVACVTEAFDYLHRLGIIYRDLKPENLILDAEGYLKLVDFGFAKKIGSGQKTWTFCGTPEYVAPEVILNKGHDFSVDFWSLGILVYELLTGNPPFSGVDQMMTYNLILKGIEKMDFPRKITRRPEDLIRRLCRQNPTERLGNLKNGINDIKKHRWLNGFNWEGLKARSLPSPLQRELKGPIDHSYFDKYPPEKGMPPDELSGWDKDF

Row | SMILES | inhibition
42 | CCn1c(-c2nonc2N)nc2c(C#CC(C)(C)O)ncc(OCC3CCNCC3)c21 | 35.4%
43 | COc1cccc(-n2ncc3c(N/N=C/c4ccncc4)ncnc32)c1 | 1.96%
44 | CCn1c(-c2nonc2N)nc2c(C#CCN)ncc(OCCCN)c21 | 37.1%
45 | COc1cccc(COc2cc(-n3cnc4ccccc43)sc2C(N)=O)c1 | 1.93%
46 | Fc1ccc(-c2ncn(C3CCNCC3)c2-c2ccnc(Oc3ccccc3)n2)cc1 | 0.69%
47 | COc1cc(C=NNc2ncnc3c2cnn3Cc2ccccc2)ccc1O | 0.26%
48 | Cc1cc(-c2ccco2)cc(C)c1/C=C/c1cncc(-c2nn[nH]n2)c1 | 0.23%
49 | CCn1c(-c2nonc2N)nc2c(C#CC(C)(C)O)ncc(OC[C@@H]3CCCN3)c21 | 65.7%
50 | CCn1c(-c2nonc2N)nc2c(C#CC(C)(C)O)nc(O[C@@H](CN)c3ccccc3)cc21 | 67.9%
51 | NS(=O)(=O)c1ccc(-c2ccc3c(NC(=O)C4CC4)n[nH]c3c2)cc1 | 1.04%
52 | NC(=O)c1sc(-n2cnc3cc(C(F)(F)F)ccc32)cc1OCc1ccccc1Br | 0.81%
53 | NS(=O)(=O)c1ccc(N/C=C2\C(=O)Nc3ccc4ncsc4c32)cc1 | 9.85%
54 | Nc1nonc1-c1nc2cnccc2n1C1CCCCC1 | 41.1%
55 | COc1cc2c(cc1Nc1nc(Nc3ccsc3C(N)=O)c3cc[nH]c3n1)N(C(=O)CN(C)C)CCC2 | 0.12%
